Shown are actives, neighbours in structure and some others; about 4.5% of the full set was active somewhere.
DAX1 inh-1 = DAX1 (NR0B1) inhibitors, primary screen, cell-based, HEK293, Gal4-DAX1, luciferase luminescence | HEK293 Gal4-DAX1 luciferase reporter | inhibition, % at 6.75 µM | hit rate 0.99% among 340,000;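 active = inhibition above the mean over all tested compounds plus 3 SD, cut at about 4.2% in these data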;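 note: inhibition shows as a rise in luminescence from relieved DAX1 repression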
Target sequence (P51843 207-470 limits assumed): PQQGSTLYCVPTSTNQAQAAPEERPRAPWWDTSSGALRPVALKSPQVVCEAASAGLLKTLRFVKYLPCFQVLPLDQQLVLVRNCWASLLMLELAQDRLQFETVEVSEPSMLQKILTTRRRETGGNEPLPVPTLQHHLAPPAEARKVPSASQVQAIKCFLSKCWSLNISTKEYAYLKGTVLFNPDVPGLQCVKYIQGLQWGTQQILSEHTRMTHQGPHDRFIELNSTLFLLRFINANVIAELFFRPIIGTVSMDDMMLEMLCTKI
FXN GAA850 act = FXN promoter activators, primary screen, cell-based, luciferase luminescence, HEK293 lucGAA850; HEK293 lucGAA850 FXN promoter luciferase reporter, 24 h; percent of 10 µM SAHA response; activation, % at 6 µM; hit rate 0.56% among 360,000; AID 540364, 2011;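 active = activation above the average of all compounds screened plus 3 SD, cutoff fixed separately per campaign, cut at about 7.5% in these data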
hgDAF12 agonist = H. glycines DAF-12 receptor agonists, primary screen, cell-based, luminescence, HEK293, GAL4 fusion, UAS-luciferase; HEK293 GAL4-hgDAF12 UAS-luciferase reporter, agonist luminescence; normalized to butyrate control; hit rate 1.8% among 370,000; activation, % at 6.8 µM; Nuclear hormone receptor DAF-12 (Heterodera glycines), GAL4 fusion;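 active = activation above a cutoff set at the mean of all screened compounds plus 3 SD, cut at about 10% in these data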
ssDAF-12 act = S. stercoralis DAF-12 nuclear receptor activators, primary screen, cell-based, luminescence, HEK293, GRIP1 co-expression, lit1-tk-luc; Nuclear hormone receptor DAF-12 (Strongyloides stercoralis); HEK293 ssDAF-12/GRIP1 lit1-tk-luc reporter; % of 3 µM dafachronic acid response; activation, % at 6.8 µM; hit rate 1% among 370,000; AID 652126, 2013;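 active = activation above the mean over all tested compounds plus 3 SD, cut at about 0.9% in these data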
hcDAF-12 act = H. contortus DAF-12 nuclear receptor activators, primary screen, cell-based, luminescence, HEK293, lit1-tk-luc reporter; AID 652067, 2013; hit rate 1.4% among 370,000; HEK293 hcDAF-12 lit1-tk-luc reporter; 0% DMSO, 100% Δ7-dafachronic acid; activation, % at 6.8 µM;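 active = activation above the mean of all tested compounds plus 3 SD, cut at about 5.5% in these data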
DAX1 inh-2 = DAX1 (NR0B1) inhibitors on StAR promoter, primary screen, cell-based, luminescence, SF-1 (NR5A1), full-length DAX-1; hit rate 1.1% among 370,000; HEK293T StAR-luciferase reporter, SF-1/DAX-1 repression relief; inhibition, % at 6.8 µM;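 active = inhibition above the mean over all tested compounds plus 3 SD, cut at about 3.6% in these data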;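 note: higher inhibition means more luminescence from relief of DAX-1 repression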
Of the large screens only hits and unclear results are named; the others gave an inactive call.

c1csc(-c2nc(CN3CCSCC3)cs2)c1	hgDAF12 agonist 12.4
CSc1nc(C)cc(Oc2ccc(=O)[nH]n2)n1	DAX1 inh-1 5.8
CC1(C)CC(=O)C=C(c2ccc(COC(=O)c3ccccc3)cc2)C1=O	hgDAF12 agonist 10.6, DAX1 inh-2 3.9
CCOc1ccc(C(C)NC(=O)Cc2ccccc2F)cc1OCC (stereo unspecified)	none
C[C@@H]1ON(C)[C@H]2C[C@H]3c4[nH]c5c(-c6ccc7c(c6)OCO7)cccc5c4CCN3C(=O)[C@@H]12	none (no result: DAX1 inh-1, FXN GAA850 act)
CCOc1ccc(S(=O)(=O)NCc2cccnc2)cc1C(C)C	none
COc1ccc2nc(Nc3ccc4c(c3)OCO4)sc2c1	none
N#Cc1nc(-c2ccc(F)cc2)oc1NCc1ccco1	none
Cc1ccc(S(=O)(=O)C2(C(=O)Nc3ccc(C(C)C)cc3)CC2)cc1	ssDAF-12 act 1.0
C=CCOc1nc(-c2ccccc2Cl)nc2ccccc12	ssDAF-12 act 1.4
CCN(C(=O)Cn1c([N+](=O)[O-])cnc1C)c1ccccc1	ssDAF-12 act 1.5
O=C(CCc1nnc(CCCCc2ccccc2)o1)N1CCC(N2CCCC2)CC1	none
O=C(c1ccc(Cl)cc1)c1cnc(Nc2ccccc2Cl)s1	hgDAF12 agonist 13
Cn1cccc1/C=N\NC(=O)c1cncc(Br)c1	none (no result: DAX1 inh-1)
Cc1ccnc2nc(C(=O)OCC(=O)c3ccc(NC(=O)CC(C)C)cc3)nn12	DAX1 inh-1 5.5
COc1ccccc1C(=O)NCCC(=O)Nc1ccc(C)cn1	hcDAF-12 act 5.7
CCCCN1CN2Cc3ccc(C)cc3C2CS1(=O)=O (stereo unspecified)	none (no result: DAX1 inh-1, FXN GAA850 act)
CC(=O)CC[C@@H]1CC[C@]2(CCCN(S(C)(=O)=O)C2)O1	none (no result: DAX1 inh-1, FXN GAA850 act)
CC12CC3(C)CC(C)(C1)CC(C(N)=O)(C2)C3	DAX1 inh-1 5.8
Cn1cc(/C=C2\SC(=S)N(NC(=O)c3ccccc3)C2=O)c2ccccc21	ssDAF-12 act 1.0
Cc1ccc2nc(-c3ccc(C#N)cc3)c(Cc3ccccc3)n2c1	hgDAF12 agonist 11 (no result: DAX1 inh-1, FXN GAA850 act)
COc1cc2sc(NC(=O)c3ccco3)nc2cc1Cl	DAX1 inh-1 6.7, hgDAF12 agonist 12
Clc1ccc(-c2csc(Nc3cccnc3)n2)cc1	none
CCOc1ccc(NC(=O)CN2C(=O)c3cccc4cccc2c34)cc1	hgDAF12 agonist 12 (no result: DAX1 inh-1, FXN GAA850 act)
CCOC(=O)C1=C(C)c2ccccc2N(S(=O)(=O)C(F)(F)F)C1C(=O)OCC (stereo unspecified)	none
O=C(c1ccc2oc(CCCc3ccccc3)nc2c1)N1CCCCC1CO (stereo unspecified)	DAX1 inh-2 3.8
CC1CCCC(C)N1C(=O)CSc1nc2ccccc2s1 (stereo unspecified)	DAX1 inh-1 5.0
Cc1ccc(Cc2c(-c3cccc(Br)c3)nc3ccc(Cl)cn23)cc1	none (no result: DAX1 inh-1, FXN GAA850 act)
O=C1CCN(C(=O)CSc2ccc(Cl)cc2)N1	DAX1 inh-1 5.8
Cc1ccc(N(C)S(=O)(=O)c2cccc(C(=O)Nc3nc4ccccc4[nH]3)c2)cc1	none
Cc1c(NC(=O)C(C)OC(=O)c2cc(-c3cccc4ccccc34)nc3ccccc23)c(=O)n(-c2ccccc2)n1C (stereo unspecified)	hgDAF12 agonist 11
CN1C(=O)c2ccc(Oc3ccccc3)cc2C1=O	none
COc1ccccc1CNC(=O)c1cc(-c2ccncc2)nc2c(Cl)cccc12	hcDAF-12 act 6.0
Cc1cc(C(=O)NNCc2ccccc2)no1	none
